ATXN2 expr inh: Primary qHTS for Inhibitors of ATXN expression; HEK-293 ATXN2-luciferase reporter, luminescence, 24 h; Potency, µM (highest dose often 57 µM), hits mostly inhibitors; hit rate 0.72% among 360,000; AID 1745845, 2022; further: nearly all actives have a fitted effect of over 55% in size
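qHTS (up to 57 uM final) was run with 24 h compound exposure of reporter cells at 37 °C. Each well was multiplexed: SteadyGlo luminescence measured ATXN2-luciferase expression after a fluorogenic Gly-Phe-AFC viability readout (25 uM final).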
HepG2 viability: qHTS for Inhibitors of TGF-b: Cytotox Counterscreen | HepG2 CAGA-GFP viability, ATP luminescence, 18 h | Potency, µM (titrated, usually from 46.1 µM), actives largely listed as cytotoxic | hit rate 0.76% among 410,000 | AID 588856, 2011
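HepG2 CAGA-GFP cells (1000/well, DMEM with 1% FBS) received compound, then TGF-beta at 500 pg/mL final, and were incubated 18 hours at 37 degrees C. Viability was read by CellTiter-Glo luminescence. Media-only wells were set as complete cell-killing and DMSO as no toxicity.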
RORg inh: qHTS for inhibitors of ROR gamma transcriptional activity; Drosophila S2 Gal4-RORgamma UAS-luciferase reporter, 20 h; Potency, µM (titrated, usually from 53.6 µM), hits mostly inhibitors; hit rate 5.4% among 310,000; AID 2551, 2010; further: nearly all actives have a fitted effect of over 60% in size
Target sequence (P51450 whole entry, looked up, the tested form may be a part): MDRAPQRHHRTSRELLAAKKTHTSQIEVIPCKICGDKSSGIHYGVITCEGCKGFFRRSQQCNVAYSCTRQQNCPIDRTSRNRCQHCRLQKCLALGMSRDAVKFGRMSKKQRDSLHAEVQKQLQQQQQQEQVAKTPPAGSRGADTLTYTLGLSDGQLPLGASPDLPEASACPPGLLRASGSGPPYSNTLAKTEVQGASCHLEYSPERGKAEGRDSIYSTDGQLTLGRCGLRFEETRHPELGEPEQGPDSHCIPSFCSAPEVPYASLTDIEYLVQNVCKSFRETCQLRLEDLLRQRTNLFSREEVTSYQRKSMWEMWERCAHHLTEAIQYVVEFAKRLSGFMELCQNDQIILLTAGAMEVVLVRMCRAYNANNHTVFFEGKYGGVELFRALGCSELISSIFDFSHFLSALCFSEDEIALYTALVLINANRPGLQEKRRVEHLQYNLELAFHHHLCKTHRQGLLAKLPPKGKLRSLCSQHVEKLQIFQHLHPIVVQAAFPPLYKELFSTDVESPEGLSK
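Read-out: Photinus luciferase luminescence; inhibitors lower reporter signal. Insect Schneider cells with Gal4-ROR gamma fusion under metallothionein promoter, UAS reporter; 700 uM final copper sulfate induction, 20 hr, ambient temperature.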
ATXN viability: Viability Counterscreen for Primary qHTS for Inhibitors of ATXN expression; S2 cells (HEK-293 line with an ATXN2-luciferase reporter) viability, CellTiter-Fluor protease fluorescence, 24 h; Potency, µM (series often up to 56.7 µM), most hits filed as cytotoxic; hit rate 0.49% among 400,000; further: nearly all actives have a fitted effect of over 40% in size
VP16 counter: VP16 counterscreen qHTS for inhibitors of ROR gamma transcriptional activity. Drosophila S2 Gal4-VP16 UAS-luciferase, luminescence, 20 h. Potency, µM (highest dose often 53.6 µM), usual class: inhibitors. hit rate 3.5% among 310,000. AID 2546, 2010;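 further: Gal4-VP16 expression switched on by copper sulfate through the metallothionein promoter; nearly all actives have a fitted effect of over 50% in size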
TGFb inhibitor: qHTS for Inhibitors of TGF-b | hit rate 1.2% among 410,000 | Potency, µM (doses to about 46.1 µM), hits mostly inhibitors | AID 588855, 2011 | HepG2 CAGA-GFP TGF-b/SMAD3 reporter, GFP fluorescence, 18 h; TGF-beta stimulated, 500 pg/mL final; further: nearly all actives have a fitted effect of over 65% in size
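Read-out: total well GFP (ex488/em500-530) summed from mean per-cell fluorescence. Cells: HEPG2 CAGA-GFP, 1% FBS DMEM, 18 h at 37 degrees C with 500 pg/mL final TGF-beta. Unstimulated wells served as the full-inhibition control; stimulated DMSO wells = 0%.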
Numbers stand for hits; . = inactive; ? = inconclusive; / = no result given; [ ] = remark or other dose. Hits are enriched below; roughly 6.3% of the tested compounds scored in any of these assays. The call rests on the fitted dose curve; in most records, active means well fitted curve in the direction sought with a large enough effect; inconclusive means small, poorly fitted or top-dose-only effect, or another doubt; inactive means no such curve, though single readings can be large; an effect the other way counts as inactive or inconclusive.

SMILES	ATXN2 expr inh	HepG2 viability	RORg inh	ATXN viability	VP16 counter	TGFb inhibitor
COc1ccccc1C(=O)N[C@@H]1c2ccccc2C2(CCN(Cc3ccc(C)o3)CC2)[C@H]1O	/	/	/	.	/	/
Cc1ccc(NC(=O)COCc2cc(-c3cccs3)on2)cc1Cl	/	.	/	/	/	.
O=C(NC(=S)Nc1ccc(N2CCCC2)cc1)c1ccccc1[N+](=O)[O-]	.	.	4µM	.	5µM	?
CCc1ccc(NC(=S)N2CCC(NC(=O)c3ccccc3OC)CC2)cc1	.	.	10µM	.	.	.
COc1ccc2nc(C)cc(SCC(=O)NNC(=O)COc3ccccc3)c2c1	.	.	.	.	.	.
CC(=O)N1CCN(C(=O)OC2CC3CC2[C@H]2CCCCN2C3=O)CC1 (stereo partly drawn)	.	/	/	.	/	/
COc1ccc(C(=O)Nc2sc3c(c2C(N)=O)CCCC3)cc1OC	/	/	.	/	.	/
CCc1nnc(NC(=O)c2ccc(Cl)c(S(=O)(=O)N3CCc4ccccc43)c2)s1	.	.	20µM	?	?	?
Cc1cc(Cl)ccc1OCC(=O)NNC(=O)c1ccco1	.	.	.	.	.	.
COc1cc(CNc2cccc3[nH]c(C(F)(F)F)nc23)cc(OC)c1	/	.	?	.	.	13µM
CC(Oc1ccc(F)cc1)C(=O)Nc1cc(S(=O)(=O)N2CCCCC2)ccc1N1CCOCC1 (stereo not drawn)	.	.	/	.	/	.
O=C1NC[C@H](Cc2ccccc2)N(C[C@H]2CCCN2C[C@H](Cc2ccc(O)cc2)N2C[C@H](Cc3ccc(O)cc3)N(CC3CCCCCC3)C(=O)C2=O)C1=O	.	.	/	.	/	.
O=c1c2cc(N3CCOCC3)ccc2[nH]c(=S)n1Cc1ccccn1	.	.	7.9µM	.	?	.
Cc1onc(-c2c(Cl)cccc2Cl)c1C(=O)N/N=C(\N)COc1ccc(Cl)cc1	?	.	0.45µM	?	0.5µM	6.3µM
O=C(Nc1nc2c(s1)CCCC2)c1cccs1	.	10µM	?	.	?	.
O=C(NC(=S)Nc1c(F)cc(F)cc1Br)c1ccc2c(c1)OCCO2	/	.	7.94µM	.	?	?
CCc1ccccc1Nc1nc2ccccc2n1CC	.	.	14µM	.	?	.
Cc1ccc(S(=O)(=O)N2CCOCC2)cc1NCC(=O)Nc1ccc(OC(F)(F)F)cc1	.	.	/	?	/	.
CCN(CC)CCOC(=O)c1ccc(NC(=O)CCCN2C(=O)/C(=C\c3cccs3)SC2=S)cc1	?	.	11µM	/	11µM	?
O=C(Nc1ccccc1)Nc1sccc1-c1nc2ccccc2s1	.	.	7.9µM	/	.	.
CC(C)(C)OC(=O)NCc1ccc(CNC(=O)c2[nH]cnc2C(=O)N[C@@H](Cc2ccccc2)C(=O)OC(C)(C)C)cc1	.	.	11µM	.	20µM	.
O=C1N/C(=N\N=C\c2cccs2)SC1Cc1cccc(Cl)c1Cl (stereo not drawn)	.	.	0.32µM	?	0.22µM	.
Cc1ccccc1NC(=O)Cc1nc(COC(=O)c2ccc(S(C)(=O)=O)c([N+](=O)[O-])c2)cs1	/	.	/	?	/	13µM
COC(=O)c1c(OCCN2CCCCC2)cc(=O)n2c1CCN(Cc1cccc3nccnc13)CC2	/	/	/	.	/	/
O=C(c1cccc(F)c1)N(Cc1cc2cc3c(cc2nc1N1CCOCC1)CCC3)CC1CCCO1 (stereo not drawn)	/	/	/	.	/	/
SMILES	ATXN2 expr inh	HepG2 viability	RORg inh	ATXN viability	VP16 counter	TGFb inhibitor
CNC(=S)NNC(=O)c1ccc(=O)n(Cc2ccc(Cl)cc2Cl)c1	.	.	13µM	.	?	.
O=[N+]([O-])c1ccccc1/C=C/C=N/n1c(-c2ccccc2)n[nH]c1=S	.	.	6.31µM	.	.	.
O=C(CN1CCCC1)Nc1sc2c(c1C(=O)Nc1ccc(Br)cc1)CCC2	.	.	2µM	.	3.55µM	.
COC(=O)c1ccccc1NC(=O)CSc1cc(-c2ccccc2)nc(C)n1	/	.	/	/	/	?
COc1ccccc1CN1CCC(n2cc(C(=O)N3CCCCC3)nn2)CC1	/	/	/	.	/	/
O=C(/C=C/c1ccc(OC(F)F)cc1)OCC(=O)N1CCN(C(=O)c2ccco2)CC1	.	.	.[10 µM]	.	.	.
COCc1c(C(=O)NCC(c2ccco2)N2CCCC2)oc2ccccc12 (stereo not drawn)	/	.	/	.	/	.
CCOc1ccc(-c2oc3ccccc3c(=O)c2O)cc1OCC	.	.	/	.	/	?
Cn1cc(SCC(=O)Nc2nc3ccccc3s2)c2ccccc21	25µM	.	?	.	.[0.365 µM]	.
CCC(=O)O[C@@]1(C(=O)CCl)C(C)CC2C3CCC4=CC(=O)C=C[C@@]4(C)[C@]3(F)C(O)C[C@]21C (stereo partly drawn)	/	/	?	/	.	/
CC1CCCCN1S(=O)(=O)c1ccc(C(=O)Nc2nnc(-c3ccccc3Cl)o2)cc1 (stereo not drawn)	?	.	0.71µM	.	0.5µM	.
Cn1c(=O)c([N+](=O)[O-])c(-n2ccnc2)c2ccccc21	?	.	?	/	7.9µM	?
COc1ccc(C(CNC(=O)c2ccc(-c3nc4ccccc4s3)o2)N2CCCC2)cc1 (stereo not drawn)	.	.	/	?	/	.
COC(=O)C1=NN(C(=O)c2ccc(Cl)cc2)C(O)(c2ccccc2)C1 (stereo not drawn)	.	.	?	.	?	?
CCNc1nc(NCC)nc(N(C#N)C(C)C)n1	.	.	.	.	.	.
Cc1ccc(NC(=O)CN2CCN(C(=O)C3CC3)CC2)c(F)c1	/	.	/	.	/	.
NC(=O)N/N=C\c1ccc([N+](=O)[O-])o1	/	/	?	?	.	/
O=C(Nc1cccc2cccnc12)c1cccc2ccccc12	.	.	.	.	.	.
CCN(c1ccccc1)S(=O)(=O)c1ccc(C(=O)Nc2nnc(COC)o2)cc1	?	.	0.56µM	.	1.3µM	?
CCOC(=O)c1ccc(NC(=O)c2nc[nH]c2C(=O)N[C@H](C)c2ccccc2)cc1	32µM	.	2.8µM	?	7.1µM	?
CCCOc1ccc(-c2c(C(=O)N/N=C/c3ccncc3)nnn2-c2nonc2N)cc1	.	.	.	.	.	.
Cn1ccc(C(=O)Nc2ccc3c(c2)OCCO3)n1	.	.	7.9µM	.	?	.
O=[N+]([O-])c1ccc(Sc2cc[n+]([O-])c3ccccc23)c([N+](=O)[O-])c1	.	.	11µM	?	18µM	.
O=C(N/N=C/c1ccccc1O)C1CC(=O)N(c2ccc(Cl)cc2)C1 (stereo not drawn)	6.31µM	.	0.891µM	.	1.12µM	.
CC1(C)CC(=O)C=C(c2ccc(-c3cccc(C(N)=O)c3)cc2)C1=O	.	.	/	?	/	.
Cc1ccc(OCc2n[nH]c(=S)n2N)cc1C	.	.	7.9µM	.	.	.
CC1(C)OC(=O)C2=C(C[C@@H](C3CC3)O[C@@H]2C2CC2)O1	.	/	/	.	/	/
